This is a sample that favours compounds with a hit; in the whole collection about 28% have one here.
CYP2C9 activ: activators of human CYP2C9; AID 1024; 96,000 compounds, 1.4% hits; activation factor at 5 µM; P11712; recombinant CYP2C9, luciferin-H conversion, luminescence; hits give high values; factor 1 = untreated enzyme, 0 = blocked;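 active = activation factor of 2 or more for CYP2C9 at a 5 µM dose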;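 note: 0 = sulfaphenazole-blocked wells and 1 = vehicle-only wells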
Target sequence (P11712 whole entry, looked up): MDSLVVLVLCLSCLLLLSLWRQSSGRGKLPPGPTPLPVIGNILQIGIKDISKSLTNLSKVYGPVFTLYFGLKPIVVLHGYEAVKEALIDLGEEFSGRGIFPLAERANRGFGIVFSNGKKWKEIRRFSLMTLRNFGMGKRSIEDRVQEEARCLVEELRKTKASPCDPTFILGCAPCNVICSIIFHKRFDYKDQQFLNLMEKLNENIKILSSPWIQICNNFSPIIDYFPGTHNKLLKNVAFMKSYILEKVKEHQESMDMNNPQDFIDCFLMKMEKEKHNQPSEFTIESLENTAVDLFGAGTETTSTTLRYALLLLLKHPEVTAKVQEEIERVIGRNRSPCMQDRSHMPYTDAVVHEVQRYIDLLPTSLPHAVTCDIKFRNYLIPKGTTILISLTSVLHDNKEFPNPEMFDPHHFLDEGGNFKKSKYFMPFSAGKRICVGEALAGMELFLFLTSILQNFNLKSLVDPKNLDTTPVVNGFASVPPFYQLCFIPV
CYP2C19 act: activators of human cytochrome P450 2C19 | 96,000 tested, under 10 active | recombinant CYP2C19, luciferin-H EGE luminescence; hits give high values; 0 = fully inhibited enzyme, 1 = untreated enzyme | activation factor at 5 µM | AID 1025;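 active = activation factor of at least 2 at 5 µM in the primary screen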;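 note: 0 = wells with 2.5 mM tranylcypromine and 1 = vehicle-only wells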
CYP2C19 inhib: human CYP2C19 inhibition; P33261; CYP2C19 Supersomes, luciferin-H EGE luminescence, 30 min; inhibition, % at 5 µM; 96,000 compounds, 21% hits; AID 778;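 active = CYP2C19 inhibition above a set limit at 5 µM in the primary screen, cut at about 50% in these data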;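 note: plate controls were negative control wells for no effect and 2.5 mM tranylcypromine positive control for full effect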
CYP2C9 inhib: inhibitors of human CYP2C9. P11712. CYP2C9 Supersomes, luciferin-H conversion, luminescence. inhibition, % at 5 µM. 96,000 compounds, 20% hits;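 active = blocking of liver enzyme CYP2C9 beyond about 50% at 5 µM, limit read from the data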
PTK2B oligo ant: antagonists of human Pyk2 oligomerization; 99,000 compounds, 0.83% hits; AID 1347419; z-score (the deposit names both 25 µM and 10 µM); Q14289; Q293 cells, Pyk2 FERM NanoBiT luminescence; hits give low values;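 active = Z-score of -3 or lower, scaled per plate to the spread of control and sample wells; inactive = z-score above -3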;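 note: negative z-score means lost luminescence so less FERM oligomerization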
Active calls of the source: *; . = no result given.

SMILES	CYP2C9 activ	CYP2C19 act	CYP2C19 inhib	CYP2C9 inhib	PTK2B oligo ant
COc1ccc(CCNS(=O)(=O)c2ccc3c(c2)CCN3C(=O)C2CC2)cc1OC	0.3	0.6	45	66*	1.8
O=C1CC(c2ccc(F)c(Br)c2)C2=C(CCCC2=O)N1 (stereo not drawn)	0.7	0.3	69*	29	-0.14
CCOC(=O)c1c(C)c(C(=O)NCc2ccccn2)c(C)n1CC	0.9	0.7	30	10	0.53
CCOc1ccc(-n2c(SC(C)C)nc3c(c2=O)SCC3)cc1	0.6	0.7	32	42	-0.64
Fc1ccccc1N1CCN(CC2CC3C=CC2C3)CC1 (stereo not drawn)	0.9	0.7	26	5	0.83
CCOC(=O)CSc1nc2ccccc2c(=O)n1CC1CCCC1	.	.	.	.	-0.33
CC(C)OCCCNS(=O)(=O)c1ccc2c(c1)oc(=O)n2C	1.1	0.6	37	-13	.
O=C(NCC1CCCC(CNC(=O)N2CCc3ccccc32)C1)N1CCc2ccccc21 (stereo not drawn)	0	0.1	86*	99*	-0.6
Cc1ccc(-c2csc3ncn(/N=C/N(C)C)c(=O)c23)o1	0.8	0.3	74*	23	-0.59
COc1ccc(Br)cc1C(=O)Nc1ccc(N2CCN(S(C)(=O)=O)CC2)cc1	2*	0.8	16	-97	-0.03
CCOC(=O)C1CCN(C(=O)CSC2=NCCS2)CC1	0.9	0.4	59*	9	1
O=C(OCC(=O)N1CCN(C(=O)c2ccco2)CC1)c1cc(-c2cccc(Br)c2)nc2ccccc12	0.4	1.1	-9	61*	-1.1
O=C1c2ccccc2C(=O)N1CC(O)COCc1ccccc1 (stereo not drawn)	1	0.2	81*	-1	-0.21
O=C(O)CNc1nc(Cl)ccc1[N+](=O)[O-]	0.9	0.9	6	5	-0.96
CCOC(=O)C1CCN(S(=O)(=O)c2ccc(C)cc2)CC1	0.7	0.2	81*	27	0.42
CC(=O)COc1ccc2c3c(c(=O)oc2c1C)CCCCC3	0.9	0.2	83*	15	0.7
O=S(=O)(NCCOc1ccccc1)c1ccc2ccccc2c1	2.1*	1	2	-105	1.4
COCCNC(=O)Cn1nc(C(F)(F)F)cc1C	0.9	1	-1	6	0.35
C=CCNC(=S)Nc1ccc2nc(C)c(C)nc2c1	1	0.8	16	2	0.22
CC1CCCN(C(=O)CCS(=O)(=O)Cc2ccccc2)C1 (stereo not drawn)	1.1	0.9	13	-11	0.13
Cc1nn(-c2ccccc2)c(N2CCCC2)c1/C=N/O	1.2	1	3	-16	-0.52
Cc1ccccc1OCc1nnc(SCC(=O)Nc2ccc(N3CCOCC3)c(Cl)c2)n1C	0.8	0.4	58*	23	-1.8
CC(C)C(C)NC(=O)COc1ccc(Sc2ccc(OCC(=O)NC(C)C(C)C)cc2)cc1 (stereo not drawn)	.	.	.	.	-1
CCOC(=O)CN(C(=O)Cn1nnc(-c2ccc(C)cc2)n1)C(CC)C(=O)NC1CCCC1 (stereo not drawn)	0.7	0.8	25	30	-0.59
Cc1cccc(/C=N/NC(=O)c2cc(-c3cccnc3)nc3c2c(C)nn3-c2ccccc2)c1	.	.	.	.	-0.72
SMILES	CYP2C9 activ	CYP2C19 act	CYP2C19 inhib	CYP2C9 inhib	PTK2B oligo ant
COCCCN(C(C)=O)c1nc(-c2ccc(OC)cc2)cs1	0.7	0.7	33	34	-0.77
Cc1ccc(N2CC(C(=O)Nc3cc(C)ccc3F)CC2=O)cc1 (stereo not drawn)	0.1	0.3	75*	90*	-0.52
O=C(NCc1cccc(C(F)(F)F)c1)C1CC(c2ccccc2[N+](=O)[O-])=NO1 (stereo not drawn)	1.2	0.6	40	-19	.
CCOC(=O)c1cccc(Nc2ncnc3ccc(C)cc23)c1	0.5	0.4	56*	50	-1.4
COc1ccccc1CNC(=O)COC(=O)C1=COCCO1	0.9	0.4	61*	5	0.82
CCOC(=O)N1CCN(c2c(NCC3CCN(Cc4cccc(C)c4)CC3)c(=O)c2=O)CC1	1	1.1	-6	-2	.
Cn1c(SCC(=O)Nc2cc(=O)n(C)c(=O)n2C)nnc1C12CC3CC(CC(C3)C1)C2	1.2	1.2	-20	-20	.
Cn1cnnc1SCC(=O)Nc1ccccc1C(=O)NC1CCCC1	1	1	1	-3	-0.12
Cc1ccc(S(=O)(=O)NC2CCCC(C(=O)O)C2)cc1 (stereo not drawn)	1.1	1.1	-13	-13	1.4
Brc1cccc(/C=N\n2cnnc2)c1	0.9	0.6	38	8	1.7
C=CCNC(=O)c1onc(CSc2ccc(OC)cc2)c1C(=O)O	0.5	1	-3	52*	.
O=C(CSCC(=O)N1CCCCC1)Nc1nc(-c2cccs2)cs1	0.7	0.6	40	32	.
O=C(CCS(=O)(=O)c1cccc2nonc12)N1CCN(c2ccc(F)cc2)CC1	2*	0.5	49	-103	1.9
O=C(Nc1ccc2c(c1)OCO2)N1CCN(c2ccccc2Cl)CC1	0.9	0.8	24	13	-0.37
C=CCn1c(SCC(=O)c2cc(C)n(C(C)COC)c2C)nc2sc(C)c(C)c2c1=O (stereo not drawn)	0.1	0.1	89*	91*	-0.62
c1ccc(-c2cn3c4c(sc3n2)CCCC4)cc1	0.8	0.4	57*	19	0.66
CCc1ccc(CNc2ccc(N3CCN(C(C)=O)CC3)cc2)cc1	0.6	0.4	56*	38	-0.15
COc1ccc(NC(=O)CSc2nc(N)c3cc4c(nc3n2)CCCC4)c(OC)c1	0.2	0.8	22	81*	1.6
CCCN(CCC)C(=O)Cn1c2ccccc2c2nc(=O)cc(C)n21	1.1	1	4	-9	.
NC(=O)c1c(NC(=O)C2CCCO2)sc2c1CCC2 (stereo not drawn)	0.7	0.9	9	28	0.64
CC(=O)N1CCN(C(=S)c2ccc([N+](=O)[O-])cc2)CC1	1	0.5	51*	2	-0.29
N#CCSc1nc(Nc2ccc3c(c2)OCO3)c2ccccc2n1	0.2	0.8	19	80*	-4.2*
CC(OC(=O)c1ccco1)C(=O)NC1CCCCC1 (stereo not drawn)	1.1	0.8	17	-9	0.61
Cc1cc(C)c(C)c(S(=O)(=O)N2CCC(C(=O)OCC(=O)N3c4ccccc4NC(=O)C3(C)C)CC2)c1C	1.6	0.3	70*	-60	-0.79
c1ccn2c(SCc3cn4ccsc4n3)nnc2c1	1	0.8	20	-3	0.29
NS(=O)(=O)c1ccc(NC(=O)COC(=O)CCNC(=O)NC23CC4CC(CC(C4)C2)C3)cc1	0.4	0.7	30	65*	0.04
COC(=O)c1ccc(OCC(O)CN(CC(C)C)CC(C)C)cc1 (stereo not drawn)	0.3	0.3	74*	71*	-1.1
CC1(c2ccc(Cl)cc2Cl)OCC(Cn2ccnc2)O1 (stereo not drawn)	0.2	0	99*	83*	1
